FBW7 act – activators of human E3 ligase FBW7 | Q969H0 | AlphaScreen FBW7–phospho-cyclin E peptide binding, activator screen | normalized activity (activation), % at 26.1 µM | 0.13% of 650,000 active | AID 1259310; in the data active = normalized activity above about 1.9%;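 also: purified mutant Fbw7 with reduced substrate affinity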
MITF primary – human MITF inhibition, primary screen. O75030. AlphaScreen MITF homodimerization, bead proximity signal. inhibition, % at 2.6 µM. 0.91% of 650,000 active. AID 1259374; in the data active = inhibition above about 50%;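 also: 0% = vehicle wells with protein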
Target sequence (O75030 whole entry, looked up): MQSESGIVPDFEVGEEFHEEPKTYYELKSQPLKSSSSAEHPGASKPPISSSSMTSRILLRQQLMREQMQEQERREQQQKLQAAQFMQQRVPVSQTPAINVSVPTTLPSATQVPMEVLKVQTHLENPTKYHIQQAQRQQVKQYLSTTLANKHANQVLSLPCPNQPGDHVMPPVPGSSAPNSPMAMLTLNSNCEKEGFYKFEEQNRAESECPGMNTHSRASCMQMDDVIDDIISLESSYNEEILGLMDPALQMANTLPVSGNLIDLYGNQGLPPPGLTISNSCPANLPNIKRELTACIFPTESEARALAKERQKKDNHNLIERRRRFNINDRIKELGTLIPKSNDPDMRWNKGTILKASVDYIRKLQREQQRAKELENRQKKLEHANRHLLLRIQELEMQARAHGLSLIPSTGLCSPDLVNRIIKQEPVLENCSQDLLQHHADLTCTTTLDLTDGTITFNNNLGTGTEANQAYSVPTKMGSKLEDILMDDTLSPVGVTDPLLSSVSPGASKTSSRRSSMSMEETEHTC
TEAD-YAP inh – TEAD-YAP interaction inhibition | 1.4% of 640,000 active | HEK-TIYL cells, TEAD-Gal4/YAP UAS-luciferase luminescence | inhibition, % at 9.12 µM; in the data active = inhibition above about 32%;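 also: 0% = median of test compound wells and 100% = reference inhibitor wells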
GPR151 ag – human GPR151 activation. 1% of 650,000 active. PathHunter beta-arrestin GPR151 cells, luminescence. Q8TDV0. AID 1508602. activation, % at 11.2 µM; in the data active = activation above about 4.9%;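 also: 0% = median of compound wells and 100% = cells with positive control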
MITF confirm – human MITF inhibition, confirmation; AlphaScreen MITF homodimerization, biotin/His-MITF beads; shares compounds with MITF primary; 16% of 4,700 active; AID 1259372; inhibition, % at 2.6 µM;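 active = inhibition above a cutoff derived from the DMSO control wells, cut at about 28% in these data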;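 also: 0% = MITF dimer wells with DMSO only; inhibitors lower the bead chemiluminescence by keeping MITF from dimerizing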
AlphaScreen DR – counter-screen: compounds optically interfering with AlphaScreen; shares compounds with MITF primary; AlphaScreen optical interference counterscreen, cell-free; 6% of 480 active; IC50, µM; call rule not given here
AlphaScreen intf2 – AlphaScreen optical interference, counter-screen | LysRS AlphaScreen counterscreen, signal interference, triplicate | inhibition, % at 2.6 µM | 7.6% of 4,700 active | shares compounds with MITF primary | AID 1259376;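 active = inhibition above a cutoff derived from the DMSO control wells, cut at about 30% in these data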
Numbers without * were called inactive; · = no result given; ! = a repeat was not active. The list is not random: actives were taken first. Their share in the collection is about 3.4%.

SMILES	FBW7 act	MITF primary	TEAD-YAP inh	GPR151 ag	MITF confirm	AlphaScreen intf2	others
Brc1ccccc1CN1CCN(Cc2c[nH]c3ccccc23)CC1	-0.3	58.6*	3.8	-0.1	-4.5	-3.9
CCOC(=O)C1=C(O)/C(=C/c2ccc(Cl)cc2)SC1=Nc1ccccc1	0.3	7.6	13.0	-1.2	·	·
Cc1ccccc1OCCNCC(C)O (centres undefined)	0.3	53.4*	1.4	0.5	3.6	9.4
CCN(CC)CCCOc1c(OC)cccc1OC	0.2	74.7*	8.7	1.4	14.1	-12.3
Cc1ccccc1NC(=S)NCC(c1cccnc1)N1CCOCC1 (centres undefined)	0.2	4.2	-8.1	0.3	·	·
FC(F)(F)c1ccccc1CN1CCN(c2ncccn2)CC1	0.3	50.8*	6.6	0.6	15.4	6.5
Brc1ccccc1OCCCCN1CCNCC1	-0.1	51.3*	-7.3	0.1	-9.3	-6.5
O=[N+]([O-])c1cccc(CN2CCN(S(=O)(=O)c3ccccc3)CC2)c1	0.0	70.4*	2.8	0.5	15.1	13.6
COc1ccc(N2C(=O)c3ccc(NC(C)=O)cc3C2=O)cc1	0.1	4.9	4.6	1.2	·	·
CCOCCCn1c(=S)[nH]c2cc(C(=O)NCCCN3CCN(c4cccc(Cl)c4)CC3)ccc2c1=O	-0.1	-4.4	11.9	1.0	·	·
Clc1cc(Br)ccc1OCCOCCn1ccnc1	-0.1	45.2	-26.2	-0.8	·	·
CCCCNC(=O)Oc1ccc2c(c1)c(C(=O)OC)c(C)n2C	-0.2	-14.3	-9.3	-0.9	·	·
CC(C)[C@@H]1NC(=O)[C@H]2CN(C(=O)NCc3ccccc3)CCN2C1=O	0.2	80.5*	11.2	-0.9	70.1*	-7.5	AlphaScreen DR=>6.48
O=C1c2cccnc2C(=O)N1c1ccccc1F	-0.4	56.8*	0.5	0.8	18.6	30.9*
Cc1ccc(C)c(N2CCN(C(=O)Cc3noc4ccccc34)CC2)c1	1.7	2.9	-5.0	-0.7	·	·
CC(C)(C)c1csc(NC(=O)c2cc([N+](=O)[O-])cc([N+](=O)[O-])c2)n1	-0.1	-11.1	7.5	-1.1	·	·
O=C(CCCn1c2ccccc2c2cn[nH]c(=O)c21)NCc1cccnc1	0.1	11.6	-1.1	0.2	·	·
CCOC(=O)c1c(NC(=O)c2ccc(S(=O)(=O)N3CCCCC3C)cc2)sc2c1CCN(CC)C2 (centres undefined)	0.0	-5.1	1.6	0.2	·	·
COCCCNCCCOc1ccc(C)cc1[N+](=O)[O-]	0.5	64.4*	-4.1	-0.4	1.2	-4.6
COc1ccc(-c2cc3ccc(O)cc3oc2=O)cc1OC	1.0	8.8	-7.0	-12.6	·	·
CCOc1ccccc1C(=O)N/N=C/c1cc([N+](=O)[O-])cc(OC)c1O	-0.2	-13.8	-5.6	-0.5	·	·
CC1(C)C2CC=C(CN3CCN(Cc4ccc5c(c4)OCO5)CC3)C1C2 (centres undefined)	0.2	64.3*	7.2	0.5	-2.6	4.0
c1ccc(Oc2cccc(OCCCCN3CCNCC3)c2)cc1	-0.3	77.3*	-16.3	-0.9	3.4	13.5
CCCCC[C@H](O)/C=C/[C@H]1C(=O)C[C@H](O)[C@@H]1C/C=C\CCCC(=O)OCC(O)CO (some centres undefined)	·	71.2*	·	1.2	-5.7	-2.8
CN1C(=O)CN(c2ccccc2)C1=S	-0.3	0.3	0.6	-0.1	·	·
SMILES	FBW7 act	MITF primary	TEAD-YAP inh	GPR151 ag	MITF confirm	AlphaScreen intf2	others
Clc1ccc(CN2CCN(Cc3c[nH]c4ccccc34)CC2)cc1	-0.3	74.7*	-9.2	-1.1	84.0*	9.4	AlphaScreen DR=>5.86
O=C(NNC(=S)NCC1CCCO1)c1ccccn1 (centres undefined)	-1.6	117.8*	23.1	1.2	116.3*	100.3*
O=C(CSc1nnc(-c2ccco2)n1-c1ccccc1)Nc1nccs1	0.1	-20.4	1.4	-1.0	·	·
COc1ccc(OC)c(CN2CCN(Cc3ccccc3C)CC2)c1	0.2	51.5*	-3.5	-1.6	6.0	7.7
O=C(C1CCN(Cc2cccc(O)c2)CC1)N1CCN(c2ccccc2F)CC1	0.7	76.5*	3.7	0.2	-9.1	-8.3
COc1cccc(C(=O)c2snc(Nc3ccc(F)cc3)c2N)c1	-0.1	0.5	-4.7	2.0	·	·
CC(C)=CCC/C(C)=C/C=N/Nc1nc(C)cc(=O)[nH]1	-0.2	5.6	-1.9	1.3	·	·
O=C(N1CCN(Cc2ccccc2)CC1)C12CC3CC(CC(O)(C3)C1)C2	-0.1	53.0*	-3.1	1.0	12.6	10.0
